For 12 molecules, growth results are on record in PubChem BioAssay (NCI).

Values joined by “and” are separate entries in the source; they are usually repeats but may differ in a detail not shown here. Identical values can stand only once. Compounds without any hit were thinned out: in the full panel of roughly 83,000, 20% have a hit.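 The endpoint reported here, percent growth, reads 100 for growth as untreated, 0 for no net growth and -100 for all cells dead.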 Values without a mark were called inactive. Active and inactive are the calls of the source. Rule for the calls: active = growth percent below 10; inactive = the rest.

In this assay the test system is BT-549 breast. Nature of the assay: NCI-60 one-dose screen, 48 h (100 = growth as untreated, 0 = no growth, -100 = all killed). Particulars: 10 µM unless noted.
As to `CN1CCN(Cc2ccc(NC(=O)c3cccc(C#Cc4c(N)ncc5ccc(F)cc45)c3)cc2C(F)(F)F)CC1`, the growth is 28.5%.
As for `O=S(=O)(Nc1cc(Sc2cccc3cccnc23)c(O)c2ccccc12)c1ccc(F)cc1`, the figure is 30.7%; as for `CCOC(=O)c1cc2c(n1Cc1cc(OC)cc(OC)c1Br)-c1nc(NC(C)=O)sc1CCC2`, 92.9%.
As for `C#Cc1cc(C(=O)Nc2ccc(CN3CCN(C)CC3)c(C(F)(F)F)c2)ccc1C`, the figure is 101%; as for `O=c1cc(N/N=C/c2ccc(F)cc2)c2cc(Cl)ccc2[nH]1`, 93.6%.
Then `COc1ccc(Nc2nn3c(SCC(=O)c4ccc(C)cc4)nnc3s2)cc1`, with 92.2%.
Consider `Nc1ccccc1SC(CC(=O)c1ccccc1)c1ccc([N+](=O)[O-])cc1` (configuration not stated), for which the growth is 83.6% and 86.4%.
For `O=C1/C(=C/c2ccc(-c3cccc(C(F)(F)F)c3)o2)SC(=S)N1CCc1ccc(O)cc1`, the growth was 75.7%.
Then `COc1cc2c(cc1OCCCOC1=C=C=C(c3ccc4c(c3)c3cc(-c5ccc(OCCCOc6cc7c(cc6OC)C(=O)N6CCC[C@H]6C=N7)cc5)ccc3n4S(=O)(=O)c3ccc(C)cc3)C=C1)N=C[C@@H]1CCCN1C2=O`, with 277%.
As to `CN1CCN(Cc2ccc(NC(=O)c3nc4ccc5[nH]ncc5c4c4c3CCCC4)cc2C(F)(F)F)CC1`, the growth was -78.5% (active).
As for `CCOC(=O)n1cc(-c2nonc2-c2cn(C)c3ccc(OC)cc23)c2cc(F)ccc21`, the figure is 86.9%.
Then `CCOc1ccccc1NC(=O)c1cc2ccccc2cc1O`, with 85%.
